Measured values as given in PubChem BioAssay AID2102 (Southern Research Specialized Biocontainment Screening …, 2009).
In all, about 1,100 compounds went through this assay and about 210 (19%) were called active. Only a sample is shown. Results with a measured potency or affinity are listed apart. Unmarked numbers belong to inactive results. How the calls were made is not given here.

test: host cell cytotoxicity, dose response, cytotoxicity control for SV40 T antigen inhibitor project, selected hits (AID 2102); conditions: Host cell viability cytotoxicity counter-screen; series mostly up to 50 µM; viability: at the top concentration;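 further: cells exposed to compounds for 72 hours; 100% = mean of untreated cell control wells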

SMILES	viability [%]
Cc1cc(C)n(CCc2nc(-c3ccco3)cs2)n1	85.3
Nc1ccc(-c2nc3c(Cl)c(N)ccc3[nH]2)cc1	126
Nc1ccc2nc(CCCCCCc3nc4ccc(N)cc4[nH]3)[nH]c2c1	111
CC(C)C(C(=O)O)N1C(=O)/C(=C/C=C/c2ccco2)SC1=S (configuration not stated)	123
O=C1NC(=NCc2ccccc2)S/C1=C/c1ccc(O)cc1	89.2
C/C(=N/NC(=O)CSc1nc2ccccc2n1C)c1ccc(O)cc1	92.7
COc1ccc(NC2CCCN(C(=O)CCCn3cncn3)C2)cc1 (configuration not stated)	112
O=C1NC(=O)/C(=C/c2ccc(O)cc2)S1	101
O=C(O)Cc1c[nH]c2cccc(O)c12	92.2
O=C(CCc1ccc(O)c(O)c1)N/N=C/c1cc2c(cc1[N+](=O)[O-])OCO2	91.3
COc1ccc(CC(=O)N/N=C(\C)CC(=O)Nc2ccc(N(C)C)cc2)cc1OC	126
COc1ccc(/C=N/NC(=O)CCc2n[nH]c(=O)[nH]c2=O)cc1O	105
COc1cc(/C=C2\C(=O)NN(c3ccccc3)C2=O)ccc1OCC(N)=O	104
O=S1(=O)N=C(Nc2ccc(O)cc2)c2ccccc21	115
Cc1nnc(Nc2ccc(O)cc2)[nH]c1=O	110
CCOc1cc(/C=N/NC(=O)CCc2n[nH]c(=O)[nH]c2=O)ccc1O	99.8
C=CCn1c(SCC(=O)c2ccc(O)c(O)c2)nnc1-c1cccnc1	121
CCOC(=O)CNc1c(-c2ccc(O)cc2)nc2ccccn12	90.2
O=C(Nc1cccc(N2C(=O)C=CC2=O)c1)c1cccs1	110
COc1cc(/C=N/N=C(\N)c2nonc2N)ccc1O	115
COc1cc(C=C2C(=O)c3ccccc3C2=O)ccc1O	121
COc1cc(-c2cc(=O)c3c(O)c(OC)c(OC)c(O)c3o2)ccc1O	97.4
O=C(CC(=O)N/N=C/c1ccc(O)cc1)N/N=C/c1ccc(O)cc1	98.6
O=C(N/N=C/c1ccc(O)c(O)c1)N/N=C/c1ccc(O)c(O)c1	98.8
Oc1ccc(Nc2nc(Cl)nc(NCc3ccco3)n2)cc1	97.5
CCOc1cc(-c2ccc(N)c(OCC)c2)ccc1N	84.3

SMILES	viability [%]
Nc1cc(C(=O)O)ccc1Nc1ccccc1	88
Oc1ccc(-c2cn3c(n2)SCC3)cc1O	101
COc1cc(/C=C/C(=O)OCC(=O)Nc2ccc(S(N)(=O)=O)cc2)ccc1O	107
Nc1ccc2nc(CCCO)[nH]c2c1	125
COc1cc(/C=N/NC(=O)c2cccc([N+](=O)[O-])c2)ccc1O	120
COc1cc(C=C(C(C)=O)C(C)=O)ccc1O	103
O=c1ccc2cc(O)c(O)cc2o1	96.9
O=C(Nc1ccc(O)cc1)/C(=C\c1ccncc1)NC(=O)c1ccccc1	110
Cc1nnc(N/N=C/c2c(O)n(-c3cccc(C(F)(F)F)c3)c(=O)c3ccccc23)[nH]c1=O	89.5
COc1ccc(-c2cc(=O)oc3c(O)c(O)ccc23)cc1	102
O=C1CCCC/C1=C\Nc1ccc(O)cc1	97.2
O=c1cc(CN2CCN(Cc3ccccc3)CC2)c2ccc(O)c(O)c2o1	90.2
Oc1cnn(-c2ccccc2)c1	112
Nc1cc(CN2C(=O)c3ccccc3C2=O)cc(Cl)c1O	94.5
COc1cc(/C=N/Nc2ccnc(=O)[nH]2)ccc1O	109
COc1ccc(NC2CCCN(C(=O)CCn3cccn3)C2)cc1 (configuration not stated)	97.3
COc1ccc(NC2CCCN(C(=O)c3ccc(OC)cc3OC)C2)cc1 (configuration not stated)	85.2
COc1cc(/C=N/NC(=O)c2c(-c3ccccc3)noc2C)ccc1O	88.4
C/C(CC(=O)Nc1ccc2ccccc2c1)=N\NC(=O)c1ccc(O)c(O)c1	97.8
O=C(Nc1ccc(O)cc1)C1CC=CCC1 (configuration not stated)	94
Cc1ccc(S(=O)(=O)N2CCN(CC(=O)N/N=C\c3ccc(O)c(O)c3)CC2)cc1	115
CC(C)C(=O)c1ccc(O)c(O)c1	90.9
CCCSc1nc(O)c(C(c2ccc(OC)c(O)c2)c2c(O)nc(SCCC)n(C)c2=O)c(=O)n1C	104
COc1cc(Cn2nnc3ccccc32)ccc1O	91
Cc1ccc2c(c1C)NC(C(=O)O)C1CC=CC21 (configuration not stated)	111
CC(/C=N/n1c(-c2n[nH]c3c2CCC3)n[nH]c1=S)=C\c1ccco1	92.1

SMILES	viability [%]
Nc1nc(-c2cccs2)c(NC(=O)c2ccccc2)s1	99.8
O=C1CNC(=S)N1CCc1ccc(O)c(O)c1	106
N#CC1=C2SCN(Cc3ccco3)CN2C(=O)CC1c1ccc(Cl)cc1 (configuration not stated)	98.5
CCn1c(/C=C/c2ccc(O)c(O)c2)nc2ccccc2c1=O	85.1
O=C(CSc1nc2ccccc2o1)N/N=C/c1ccc(O)c(O)c1	90.5
O=C(N/N=C/c1ccc(O)c(O)c1)c1cc(-c2ccccc2)nc2ccccc12	99.2
Cc1cc(SCC(=O)N/N=C/c2ccc(O)c(O)c2)nc2ccccc12	86.3
O=C1ON=C(c2ccccc2)/C1=C/c1ccc(O)c(O)c1	107
O=C1C=CC(=O)N1c1ccc(O)cc1	104
Cc1nc(Cl)cc(N/N=C/c2ccc(O)cc2)n1	96.5
CCOc1ccc(N2Nc3n[nH]c(N)c3N2)cc1	94.2
Cc1c(NC(=O)CN2CCN(c3ccc(O)cc3)CC2)c(=O)n(-c2ccccc2)n1C	96.2
O=C1CC(N2CCN(c3ccc(O)cc3)CC2)C(=O)N1Cc1cccs1 (configuration not stated)	94.6
Cc1nc2ccc(N=NN(C)C)cc2[nH]1	96.2
O=C(Cn1c(=O)oc2ccccc21)Nc1n[nH]c(=S)s1	96.6
Cc1cc(C)c2c(CCl)cc(=O)oc2c1	86.8
CCSS(=O)(=O)c1cccc2cccnc12	92.4
O=C1/C(=C/c2ccncc2)SC(=S)N1Nc1ccccc1	102
CCc1cc2c(Nc3ccc(O)cc3)nc(C)nc2s1	95.3
COc1ccc(N2CCN(C(=O)CN(c3ccccc3)S(C)(=O)=O)CC2)cc1	89.1
Cc1cc(NC(=O)CN2CCN(c3ccc(O)cc3)CC2)no1	95.5
O=C(c1ccc2ncsc2c1)N1CCN(c2ccc(O)cc2)CC1	103
CCOC(=O)N1CCN(c2ccc(O)cc2)CC1	97
O=C(C1CC1)N1CCN(c2ccc(O)cc2)CC1	103
O=C(CCC(=O)N1CCN(c2ccc(O)cc2)CC1)c1cccs1	98.9
